Drawing on PubChem BioAssay (NCATS), this text covers outcome and Potency for 23 compounds.

A short description of assay [1]: Cellular Toxicity (caspase-3) NIH 3T3 (AID 666).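 Note: caspase signal read after 16 h compound exposure.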 An outline of the steps:
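Activity: caspase-3/7 induction, NIH 3T3 cells, 16 hr treatment at 37°C, luminescent Caspase-Glo detection; AC50 via Hill equation.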

Assay [2] in a line: Cellular Toxicity (caspase-3) Renal Proximal Tubule (AID 667).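 Note: cells exposed to compound for 16 hours at 37 °C before detection.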 An outline of the steps:
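In qHTS format, rat primary proximal tubule cells seeded at 1000 per well are exposed to compounds for 16 hours at 37 °C. An increase in Caspase-Glo 3/7 luminescence indicates caspase activation.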

The target in assay [3] is Guanine nucleotide-binding protein G(i) subunit alpha-1 (Homo sapiens) (UniProt P63096). The experiment in a line: qHTS Assay for Inhibitors of RGS12 GoLoco Motif Activity (Green Fluorophore) (AID 879). Note: potency is the fitted concentration of half-maximal effect. Put shortly: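 A drop in FITC polarization marked displacement of the FITC-tagged RGS12 GoLoco peptide (10 nM) from Gαi1 (50 nM). Compounds were incubated 10 min at room temperature in Tris pH 7.5 buffer containing 150 mM NaCl, 0.1 mM GDP and 0.05% NP40; unlabeled peptide titration served as control.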
A general note: In qHTS, concentration-response curves come from the screen itself.

In assay [4] the target is Cytochrome P450 3A4 (Homo sapiens) (UniProt P08684). The experiment in a line: qHTS Assay for Activators of Cytochrome P450 3A4 (AID 885). Note: nearly all actives have a fitted effect of over 65% in size. Put shortly: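 Human CYP3A4 dealkylates Luciferin-PPXE to luciferin, which luciferase detection converts to light. Substrate was at its KM (25uM), buffer 200mM KPO4, reaction 60 min at RT.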
Assay [5] concerns the target Cytochrome P450 2D6 (Homo sapiens) (UniProt P10635). The assay can be described thus: qHTS Assay for Inhibitors and Substrates of Cytochrome P450 2D6 (AID 891). Note: nearly all actives have a fitted effect of over 60% in size. Note: potency is the fitted concentration of half-maximal effect. Put shortly: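 Luminescent read-out of luciferin formed by 5 nM human CYP2D6 demethylating 30 uM Luciferin-ME EGE (Km level) over 60 min at room temperature after NADPH regeneration addition. Data normalized to full inhibition by 1.43 uM quinidine.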

Assay [6] in a line: Confirmation and Secondary Assay for Modulators of Hemoglobin Beta Chain Splicing at IVS2 654 locus (AID 910).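 Note: HeLa cells stably carrying EGFP split by mutant beta-globin IVS2-654 intron.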 Put shortly: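 HeLa cells stably expressing EGFP interrupted by β-globin IVS2-654 intron, seeded overnight in Opti-MEM/2% FCS, then treated 2 days at 37 °C. Restored splicing read as total peak GFP intensity per well by laser scanning cytometry (488 nm excitation, 500–520 nm emission); 500 nM antisense PNA as control.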

In assay [7] the target is Cytochrome P450 2C9 (Homo sapiens) (UniProt P11712). The experiment in a line: qHTS Assay for Inhibitors and Substrates of Cytochrome P450 2C9 (AID 883). Note: nearly all actives have a fitted effect of over 60% in size. Note: potency is the fitted concentration of half-maximal effect. Put shortly:
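Signal: luciferase luminescence reporting luciferin produced by CYP2C9. Conditions: 10nM enzyme, Luciferin-H 100uM at KM, 25mM KPO4, 37C, 60 min NADPH-driven reaction. Reference: 57uM sulphaphenazole as 100% inhibition.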

Assay [8] addresses Cytochrome P450 2C19 (Homo sapiens) (UniProt P33261). The assay can be described thus: qHTS Assay for Inhibitors and Substrates of Cytochrome P450 2C19 (AID 899). Note: nearly all actives have a fitted effect of over 60% in size. Note: potency is the fitted concentration of half-maximal effect. Put shortly: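 Signal comes from luciferase acting on luciferin released by CYP2C19-mediated hydroxylation of Luciferin-H EGE, 10uM (KM). Assay mix: 5nM enzyme, 50mM KPO4; 60 min at 37C with NADPH regeneration. Data normalized against 57uM ketoconazole.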

Assay [9] concerns the target Cytochrome P450 3A4 (Homo sapiens) (UniProt P08684). The experiment in a line: qHTS Assay for Inhibitors and Substrates of Cytochrome P450 3A4 (AID 884). Note: series mostly up to about 57 µM; nearly all actives have a fitted effect of over 50% in size. An outline of the steps:
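Luminescent readout of luciferin produced by CYP3A4 (20 nM) dealkylation of Luciferin-PPXE, 25 uM (its KM). NADPH-driven reaction ran 60 min at RT after 10 min compound preincubation; data scaled to 57 uM ketoconazole as 100% inhibition.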

The nature of assay [10]: qHTS Assay for Identification of Small Molecule Antagonists for NFkB Signaling Pathway (AID 895; active = well fitted inhibition curve with a large enough effect in the signal ratio, with a control signal flat, not every such curve was filed as active; the % refers to the signal ratio; note: potency is the fitted concentration of half-maximal effect). An outline of the steps: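 ME-180 NFkB-bla cells (beta-lactamase under NFkB response element), plated overnight, treated with compound then 10 pM TNF alpha (about EC50) for 5 hrs at 37 C. LiveBLAzer FRET read at 460/530 nm emission, 405 nm excitation.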

Several values for one entry are separate records, joined by “and”; a condition that tells them apart may be missing. Equal values may be shown once. Results filed as inconclusive are left out. Some structures have more than one record in an assay (separate samples or runs), and their calls can disagree. Activity calls are given as the source filed them. Unless noted, calls come from the whole dose curve; as a rule, active = well fitted curve in the direction sought with a large enough effect; inconclusive = small, poorly fitted or top-dose-only effect, or another doubt; inactive = no such curve, though single readings can be large; an effect the other way counts as inactive or inconclusive.

Chain of Guanine nucleotide-binding protein G(i) subunit alpha-1 (Homo sapiens) (P63096 whole entry, looked up): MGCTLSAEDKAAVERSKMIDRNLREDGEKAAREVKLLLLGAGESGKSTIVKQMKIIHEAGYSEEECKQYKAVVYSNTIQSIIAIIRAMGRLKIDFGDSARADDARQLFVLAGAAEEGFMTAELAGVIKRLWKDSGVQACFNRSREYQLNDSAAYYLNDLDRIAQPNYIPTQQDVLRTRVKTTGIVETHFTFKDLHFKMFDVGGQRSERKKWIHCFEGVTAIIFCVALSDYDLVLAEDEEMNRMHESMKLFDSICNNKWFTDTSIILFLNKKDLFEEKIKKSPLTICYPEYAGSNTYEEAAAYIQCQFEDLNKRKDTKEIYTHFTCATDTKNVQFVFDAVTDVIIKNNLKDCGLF
Chain of Cytochrome P450 2D6 (Homo sapiens) (P10635 whole entry, looked up): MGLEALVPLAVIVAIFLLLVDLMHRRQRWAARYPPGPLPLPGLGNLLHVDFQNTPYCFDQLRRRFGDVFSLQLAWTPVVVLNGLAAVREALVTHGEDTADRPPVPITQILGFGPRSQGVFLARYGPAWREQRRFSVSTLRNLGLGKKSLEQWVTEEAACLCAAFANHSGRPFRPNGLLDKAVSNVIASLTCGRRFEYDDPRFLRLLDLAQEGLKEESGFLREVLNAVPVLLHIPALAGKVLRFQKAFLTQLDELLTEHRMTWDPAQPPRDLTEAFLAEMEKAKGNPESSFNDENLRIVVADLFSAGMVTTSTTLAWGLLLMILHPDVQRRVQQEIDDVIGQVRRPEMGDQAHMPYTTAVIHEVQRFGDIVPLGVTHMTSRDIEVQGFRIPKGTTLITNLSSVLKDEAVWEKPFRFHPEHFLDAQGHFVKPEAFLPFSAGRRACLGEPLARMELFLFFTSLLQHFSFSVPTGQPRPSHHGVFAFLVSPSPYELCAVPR
Chain of Cytochrome P450 2C9 (Homo sapiens) (P11712 whole entry, looked up): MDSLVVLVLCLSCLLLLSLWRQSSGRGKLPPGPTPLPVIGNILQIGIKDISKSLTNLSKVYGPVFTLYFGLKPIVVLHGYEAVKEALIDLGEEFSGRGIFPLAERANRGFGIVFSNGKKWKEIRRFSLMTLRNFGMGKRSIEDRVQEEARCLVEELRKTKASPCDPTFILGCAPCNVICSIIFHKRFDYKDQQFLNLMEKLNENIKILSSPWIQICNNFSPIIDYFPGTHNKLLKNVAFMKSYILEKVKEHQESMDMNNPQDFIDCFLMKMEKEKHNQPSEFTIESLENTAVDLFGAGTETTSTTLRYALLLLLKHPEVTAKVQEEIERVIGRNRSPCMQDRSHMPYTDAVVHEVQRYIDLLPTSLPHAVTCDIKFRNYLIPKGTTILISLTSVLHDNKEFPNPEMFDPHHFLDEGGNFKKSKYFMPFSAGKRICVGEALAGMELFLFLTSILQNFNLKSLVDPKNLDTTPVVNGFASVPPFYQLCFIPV
Chain of Cytochrome P450 3A4 (Homo sapiens) (P08684 whole entry, looked up): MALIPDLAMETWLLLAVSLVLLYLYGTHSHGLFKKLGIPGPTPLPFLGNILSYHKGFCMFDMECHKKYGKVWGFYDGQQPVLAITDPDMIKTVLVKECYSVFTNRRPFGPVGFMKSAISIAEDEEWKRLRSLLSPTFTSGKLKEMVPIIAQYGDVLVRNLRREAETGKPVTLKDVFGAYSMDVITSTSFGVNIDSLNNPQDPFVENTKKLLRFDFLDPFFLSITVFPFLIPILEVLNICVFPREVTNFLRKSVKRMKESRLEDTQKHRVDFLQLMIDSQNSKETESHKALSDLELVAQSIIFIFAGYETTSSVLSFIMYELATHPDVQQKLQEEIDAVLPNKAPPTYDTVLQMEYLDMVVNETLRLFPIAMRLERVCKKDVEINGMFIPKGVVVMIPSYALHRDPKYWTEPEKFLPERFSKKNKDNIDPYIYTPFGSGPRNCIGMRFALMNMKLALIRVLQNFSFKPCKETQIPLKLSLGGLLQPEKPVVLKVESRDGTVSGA
Chain of Cytochrome P450 2C19 (Homo sapiens) (P33261 whole entry, looked up): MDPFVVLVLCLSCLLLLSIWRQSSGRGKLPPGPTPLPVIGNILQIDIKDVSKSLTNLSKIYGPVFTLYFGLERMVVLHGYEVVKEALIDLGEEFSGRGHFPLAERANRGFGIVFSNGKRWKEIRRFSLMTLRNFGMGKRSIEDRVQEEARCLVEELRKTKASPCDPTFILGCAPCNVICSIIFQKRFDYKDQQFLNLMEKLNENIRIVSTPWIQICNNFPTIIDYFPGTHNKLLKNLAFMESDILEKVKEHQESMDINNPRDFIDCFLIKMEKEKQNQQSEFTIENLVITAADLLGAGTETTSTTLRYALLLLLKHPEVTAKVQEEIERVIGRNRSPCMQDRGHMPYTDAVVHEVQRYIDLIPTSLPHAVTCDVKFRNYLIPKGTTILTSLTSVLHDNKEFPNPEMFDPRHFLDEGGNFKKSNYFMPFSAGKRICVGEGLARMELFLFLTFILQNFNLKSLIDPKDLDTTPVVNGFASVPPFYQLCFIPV

For `Nc1c2c(nc3ccccc13)CCCC2`, the compound was classed as inactive in assay [1] and in assay [2]. The Potency entry in assay [3], in [4] and in assay [6] was “inactive” in each case. The Potency in assay [5] is 5.01 µM (active).

On to `NCCS(=O)(=O)O`, for which the outcome in assay [1] and in assay [2] was inactive. Also, the Potency entry in [3] is “inactive”.

On to `O=c1c(-c2ccc(O)cc2)coc2cc(O)cc(O)c12`, for which the compound was classed as inactive in assay [1] and in assay [2]. Besides, the Potency entry in assay [3], in [7], in assay [4], in [5] and in [6] was “inactive” in each case. In assay [8], the Potency result is “inactive and 20 µM (active)”.

For the compound `CCOC(=O)Nc1ccc(NCc2ccc(F)cc2)nc1N`, in [3], the Potency result is “inactive”.

`Nc1nc2c(ncn2COC(CO)CO)c(=O)[nH]1`: the Potency result in [3] was “inactive”.

For `OCCN(CCO)c1nc(N2CCCCC2)c2nc(N(CCO)CCO)nc(N3CCCCC3)c2n1`, the Potency in assay [3] was 10 µM (active); in assay [5], 12.6 µM (active) and 10 µM (active). In addition, the compound was called inactive in assay [5]. Moreover, the Potency entry in [6] was “inactive”.

In the case of `Clc1ccc2c(c1)C(N1CCNCC1)=Nc1ccccc1O2`, the Potency entry in [3], in [7], in [4], in assay [8] and in [6] was “inactive” throughout.

As to `COc1nc(C)nc(Cl)c1NC1=NCCN1`, the Potency entry in assay [3] and in assay [8] was “inactive” throughout. The outcome in assay [9] was inactive.

As to `O=C1c2c(O)ccc(O)c2C(=O)c2c(NCCNCCO)ccc(NCCNCCO)c21`, the Potency result in assay [3] and in assay [6] was “inactive” in each case. Further, the Potency in assay [10] was 2 µM (active).

`CN(C)CCC=C1c2ccccc2C=Cc2ccccc21`: the Potency result in assay [3] and in [6] was “inactive” each time. Further, in assay [9], the compound was classed as inactive. The Potency in assay [5] is 6.31 µM (active).

For `CN(C)c1nc(N(C)C)nc(N(C)C)n1`, the Potency result in [3], in assay [10] and in assay [6] was “inactive” in each case.

As for `O=c1c(O)c(-c2ccc(O)c(O)c2)oc2cc(O)cc(O)c12`, the Potency result in assay [3], in [4], in assay [5] and in [6] was “inactive” in each case.

On to `CN1CCC(=C2c3ccccc3CC(=O)c3sccc32)CC1`, for which the Potency entry in assay [3] and in assay [6] was “inactive” each time. For the same compound, the compound was called inactive in assay [9]. Moreover, the Potency in [5] was 7.94 µM (active) and 3.16 µM (active) and 5.01 µM (active).

Take `CN(C)CCCN1c2ccccc2CCc2ccc(Cl)cc21`: the Potency result in assay [3], in [7], in assay [4], in assay [10], in assay [8] and in assay [6] was “inactive” throughout.

Take `Cn1ccc2cc3c(cc21)CCN3C(=O)Nc1cccnc1`: the Potency result in assay [3] and in assay [4] was “inactive” in each case.

Regarding `Cc1ccccc1N1C(=O)c2cc(S(N)(=O)=O)c(Cl)cc2NC1C` (stereo not given), the Potency entry in assay [3], in assay [4] and in assay [6] was “inactive” in each case.

Turning to `O=C1N(c2ccccc2)c2ccccc2C1(Cc1ccncc1)Cc1ccncc1`, the Potency result in [3] and in [5] was “inactive” in each case. The Potency in [7] was 3.98 µM (active) and 7.94 µM (active); in [8], 3.16 µM (active) and 199 nM (active).

Turning to `O=C(Nc1ccc([N+](=O)[O-])cc1Cl)c1cc(Cl)ccc1O`, the Potency result in [3], in [4] and in assay [6] was “inactive” in each case. For the same compound, the Potency in assay [7] was 631 nM (active).

As to `CN1C(C(=O)Nc2ccccn2)=C(O)c2ccccc2S1(=O)=O`, the Potency result in [3], in assay [4], in [5] and in assay [6] was “inactive” each time. Further, the Potency in assay [7] is 3980 nM (active); in [8] it was “inactive and 6.31 µM (active)”.

For the compound `CCOC(=O)C(C)(C)Oc1ccc(Cl)cc1`, the Potency entry in assay [3] and in [10] was “inactive” each time.

For `O=C(C1CCCCC1)N1CC(=O)N2CCc3ccccc3C2C1` (stereo not given), the Potency result in assay [3], in assay [4], in [10] and in [6] was “inactive” throughout.

As to `CN1CCC(=C2c3ccccc3C=Cc3ccccc32)CC1`, the Potency result in assay [3] is “inactive”. The Potency in assay [5] is 2.51 µM (active) and 3.98 µM (active).

In the case of `Nc1nnc(-c2cccc(Cl)c2Cl)c(N)n1`, the Potency result in assay [3] and in [10] was “inactive” each time. In addition, the Potency entry in assay [5] was “inactive and 6.31 µM (active)”.
